# Laboratory results taken from PubChem BioAssay.
# Calls of active or inactive are those of the source.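 Rule for the calls, unless noted: active = fluorescence slope after compound addition differing from the mean of all screened samples at 99.7% confidence, in either direction; inactive = the rest.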
# Columns and labels:
# [1] = inhibitors of TNFa-induced NFkB p65 translocation, primary screen, imaging, HUVEC, MLSMR starter and 10KST1 sets (AID 438;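 active = inhibition above 20% together with a positive visual image hit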;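 note: compound added about 3h40 before a 20 min TNFalpha stimulation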;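 for inhibition: signal is the nuclear over cytoplasmic p65 intensity ratio per well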); conditions: HUVEC TNFa-induced p65 nuclear translocation; cell count: measured here: nuclei count (cytotoxicity indicator), at 2.08 µM; inhibition: at 2 µM, stronger effect = higher value, 0% TNFa-plus-vehicle, 100% no-TNFa wells
# [2] = inhibitors of mutant huntingtin aggregation, primary screen, imaging, exon1htt(103Q)mCFP cells, high-content imaging (AID 483;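 active = visual image review flags a hit and inhibition of aggregation exceeds 20%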;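 note: compound exposure lasted 3 days before fixation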;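 for nuclei count: percent of the per-plate median nuclei count of sample wells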); conditions: exon1htt(103Q)mCFP cell line, aggregate imaging, at 2 µM; inhibition of aggregation: stronger effect = higher value; nuclei count: measured here: cell count, toxicity
# [3] = inhibitors of E-selectin induction by TNFa, primary screen, imaging, HUVEC, immunofluorescence, MLSMR starter and 10KST1 sets (AID 487;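 active = visually confirmed hit in the image check and inhibition above 20%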;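 for inhibition: signal is fraction of cell area covered by stained E-selectin grains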;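 for nuclei count: 100% = median nuclei count of all wells on the same plate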); conditions: HUVEC TNFalpha-induced E-selectin immunofluorescence imaging, at 2 µM; inhibition: stronger effect = higher value; nuclei count: measured here: cell number, toxicity
# [4] = target: Voltage-gated potassium channel subunit beta-2 (Rattus norvegicus) (UniProt P62483); experiment: KvBeta enzyme negative modulators, primary screen, biochemical, NADPH fluorescence (AID 622;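 active = fluorescence slope higher than the sample average by over 3 SD, cut at about -0.22 in these data, passing the limit was not always enough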;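 note: slope of raw intensity against log time taken from 70 to 1610 s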); conditions: recombinant KvBeta, 4-cyanobenzaldehyde reduction, at 10 µM, stronger effect = higher value
# [5] = target: Voltage-gated potassium channel subunit beta-2 (Rattus norvegicus) (UniProt P62483); experiment: KvBeta positive modulators, primary screen, biochemical, NADPH fluorescence (AID 623;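 active = NADPH fluorescence slope more negative than the mean of all samples by about 3 SD, 99.7% confidence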;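 note: fluorescence intensity change per second fitted from 20 to 320 s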); conditions: Recombinant KvBeta, NADPH fluorescence decrease slope, 10 min; at 10 µM; stronger effect = lower value
# [6] = target: Alpha-2C adrenergic receptor (Homo sapiens) (UniProt P18825); experiment: modulators of alpha2C/GIRK thallium flux, primary screen, cell-based, HEK293 alpha2C/GIRK1/2 (AID 624); conditions: thallium flux BTC fluorescence, at 10 µM, actives lie on both sides;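 note: slope of fluorescence ratio to pre-addition baseline per second over 15 to 24 s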
# [7] = inhibitors of Sendai virus-induced IRF3 signaling, primary screen, TLR/RLR signaling modifier project, cell-based, Sendai virus stimulus, luciferase, 10K MLSCN set (AID 602276;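 active = inhibition at or above 50% at 10 µM; inactive = inhibition below 50%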;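 note: firefly luciferase from ISG56 promoter only with Renilla not read in this screen; 0% = Sendai virus plus DMSO and 100% = medium plus DMSO without virus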); conditions: HEK293 RL24 IRF3 luciferase reporter, at 10 µM, stronger effect = higher value
# [8] = inhibitors of poly I:C-induced TLR3 signaling, primary screen, cell-based, poly I:C stimulus, luciferase, 10K MLSCN set (AID 602277;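 active = inhibition of the reporter signal at or above 50%; inactive = inhibition below 50%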); conditions: HEK293-TLR3 RL24 IRF3 luciferase reporter, at 10 µM, stronger effect = higher value
# Voltage-gated potassium channel subunit beta-2 (Rattus norvegicus), sequence (P62483 whole entry, looked up): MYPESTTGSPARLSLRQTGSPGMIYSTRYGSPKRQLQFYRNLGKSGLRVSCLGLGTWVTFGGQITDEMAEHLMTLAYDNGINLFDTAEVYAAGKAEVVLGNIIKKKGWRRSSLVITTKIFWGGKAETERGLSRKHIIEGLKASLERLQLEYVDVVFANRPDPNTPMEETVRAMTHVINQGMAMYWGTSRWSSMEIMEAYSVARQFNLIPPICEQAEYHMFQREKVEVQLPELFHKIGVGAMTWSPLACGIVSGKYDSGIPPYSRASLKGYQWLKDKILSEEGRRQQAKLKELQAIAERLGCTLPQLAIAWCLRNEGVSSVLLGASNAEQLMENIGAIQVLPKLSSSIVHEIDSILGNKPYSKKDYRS
# Alpha-2C adrenergic receptor (Homo sapiens), sequence (P18825 whole entry, looked up): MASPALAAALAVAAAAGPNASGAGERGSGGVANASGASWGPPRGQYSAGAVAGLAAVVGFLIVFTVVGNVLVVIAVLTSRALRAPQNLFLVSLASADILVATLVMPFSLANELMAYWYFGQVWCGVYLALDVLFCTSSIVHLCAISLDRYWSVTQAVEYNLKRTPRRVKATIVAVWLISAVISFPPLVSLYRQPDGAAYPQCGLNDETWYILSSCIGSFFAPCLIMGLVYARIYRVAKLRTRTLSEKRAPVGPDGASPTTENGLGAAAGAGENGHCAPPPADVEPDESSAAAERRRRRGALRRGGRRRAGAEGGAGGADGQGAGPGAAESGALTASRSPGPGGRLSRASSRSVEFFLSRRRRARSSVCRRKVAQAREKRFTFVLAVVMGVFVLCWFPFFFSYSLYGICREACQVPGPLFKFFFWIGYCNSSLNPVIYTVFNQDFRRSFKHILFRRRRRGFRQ
SMILES,cell count [1],inhibition [1],inhibition of aggregation [2],nuclei count [2],inhibition [3],nuclei count [3],fluorescence slope [4],NADPH fluorescence slope [5],slope [6],inhibition [7],inhibition [8]
COc1cccc(NC(=O)N(Cc2ccco2)C(C)c2cccs2)c1 (stereo not given),734,-12.7% (inactive),-16.2% (inactive),103%,-52.3% (inactive),114%,-0.469 (inactive),2.7e-05 (inactive),0.00569 (inactive),11% (inactive),15.1% (inactive)
CC(=O)Nc1cccc(NC(=O)c2ccco2)c1,286,2.5% (inactive),-7.1% (inactive),122%,-72.9% (inactive),131%,-0.391 (inactive),2.6e-05 (inactive),0.00425 (inactive),5.39% (inactive),26.7% (inactive)
CC(C)=CC(=O)N1CCCc2ccccc21,308,-2.8% (inactive),-5.5% (inactive),84.6%,3.3% (inactive),96.7%,-0.606 (inactive),-2.8e-05 (inactive),0.00337 (inactive),16.7% (inactive),17% (inactive)
COc1ccccc1N1CCN(CC(O)c2ccc3cc[nH]c3c2)CC1 (stereo not given),633,-3.9% (inactive),3.6% (inactive),114%,-43.4% (inactive),105%,-0.54 (inactive),-1.4e-05 (inactive),0.0062 (inactive),-0.148% (inactive),27.7% (inactive)
CCc1cc(C(=O)OC)c(NC(=O)CCC(=O)O)s1,719,-5.2% (inactive),3.9% (inactive),117%,-24% (inactive),106%,-0.392 (inactive),3.6e-05 (inactive),0.0103 (inactive),-0.441% (inactive),97.6% (active)
CC(=O)Nc1ccc(OCC(O)CN2CCN(c3cccc(Cl)c3)CC2)cc1 (stereo not given),469,7% (inactive),-19.8% (inactive),115%,-27.1% (inactive),115%,-0.481 (inactive),-4.2e-05 (inactive),0.00626 (inactive),3.23% (inactive),21.4% (inactive)
CCOC(=O)C1=C(C)Nc2nnnn2C1c1c[nH]c2ccccc12 (stereo not given),498,0.6% (inactive),1.4% (inactive),47.3%,-59.7% (inactive),101%,-0.612 (inactive),-1.2e-05 (inactive),0.00469 (inactive),7.12% (inactive),8.76% (inactive)
COc1ccc(-c2nnc(SCC(=O)Nc3ccc(Cl)cc3)n2C)cc1,327,-5.5% (inactive),-26.9% (inactive),139%,-77.8% (inactive),122%,-0.462 (inactive),3.4e-05 (inactive),0.00817 (inactive),-16% (inactive),-1.71% (inactive)
COc1ccc(C2=NOC(C(=O)NC3CCCCC3)C2)cc1OC (stereo not given),832,-14.3% (inactive),1.9% (inactive),104%,-84.9% (inactive),96.1%,-0.547 (inactive),-4.1e-05 (inactive),0.00464 (inactive),14.9% (inactive),20.1% (inactive)
CC1(C)NC(=O)N(CCOc2cccc(Cl)c2Cl)C1=O,411,-1.1% (inactive),1.3% (inactive),98%,-35.1% (inactive),92.1%,-0.338 (inactive),-6.5e-06 (inactive),0.00521 (inactive),16.8% (inactive),18.5% (inactive)
O=C(COC(=O)C12CC3CC(CC(C3)C1)C2)NCc1ccco1,661,3.4% (inactive),-6.5% (inactive),109%,-28.3% (inactive),113%,-0.561 (inactive),7.7e-06 (inactive),0.00593 (inactive),11.1% (inactive),31.8% (inactive)
O=C(NCc1ccccn1)C(C(=O)c1ccc(F)cc1)n1ccccc1=O (stereo not given),531,-1.5% (inactive),3.1% (inactive),70.7%,-117% (inactive),219%,-0.472 (inactive),-3.8e-05 (inactive),0.0066 (inactive),-10.6% (inactive),3.51% (inactive)
Cc1cc2cc(CN(CCCN3CCOCC3)C(=O)NC3CCCCC3)c(=O)[nH]c2cc1C,540,-2.5% (inactive),-7.3% (inactive),93.3%,0.4% (inactive),105%,-0.484 (inactive),6.2e-07 (inactive),0.00496 (inactive),10.2% (inactive),34.8% (inactive)
Cc1cccc(-n2c(=O)cc(N3CCN(c4ccc(F)cc4)CC3)[nH]c2=O)c1,605,0% (inactive),15.8% (inactive),50.1%,15.8% (inactive),83.6%,-0.448 (inactive),-2.5e-05 (inactive),0.00544 (inactive),-5.09% (inactive),-5.41% (inactive)
O=C(NCc1ccco1)C1(S(=O)(=O)c2ccc(Cl)cc2)CC1,412,1.1% (inactive),-16% (inactive),120%,-100% (inactive),115%,-0.639 (inactive),2e-05 (inactive),0.00602 (inactive),16.2% (inactive),32.7% (inactive)
Cc1c(C(=O)NCCC2=CCCCC2)oc2ccc(S(=O)(=O)N3CCC4(CC3)OCCO4)cc12,643,10.9% (inactive),-35% (inactive),113%,-42.7% (inactive),106%,-0.413 (inactive),-5.5e-05 (inactive),0.00783 (inactive),16.2% (inactive),29.4% (inactive)
CCOC(=O)N1CCC(NC(=O)CN2C(=O)CCSc3ccccc32)CC1,807,-8.5% (inactive),5.8% (inactive),101%,-78% (inactive),108%,-0.515 (inactive),-3.1e-05 (inactive),0.00644 (inactive),4.21% (inactive),1.38% (inactive)
Nc1nc(-c2ccc(Br)s2)c(Br)s1,579,-10.7% (inactive),5.7% (inactive),102%,18.6% (inactive),98%,-0.507 (inactive),2.9e-05 (inactive),0.00465 (inactive),1.12% (inactive),2.3% (inactive)
CC(NC(=O)c1noc2c1CCCCC2)c1ccccc1 (stereo not given),936,6.9% (inactive),-5% (inactive),154%,-24.9% (inactive),126%,-0.618 (inactive),-3.4e-05 (inactive),0.00631 (inactive),-24.9% (inactive),-53.9% (inactive)
COc1ccc(C(CNC(=O)c2ccc(OCC3CCCO3)cc2)N2CCOCC2)cc1 (stereo not given),666,0.6% (inactive),-1.9% (inactive),86.2%,7.9% (inactive),112%,-0.49 (inactive),-4e-05 (inactive),0.00447 (inactive),15.9% (inactive),20.4% (inactive)
